Drawing on ChEMBL document CHEMBL4513216, “Probing the Open Global Health Chemical Diversity Library for Multistage-Active Starting Points for Next-Generation Antimalarials” (ACS Infect Dis, 2020), this text covers INHIBITION for 108 molecules.

About 8,600 (12%) of roughly 69,000 compounds showed an effect of 50% or more. The list comes from a sample in which strong results are over-represented; it also holds similar structures and randomly drawn compounds.

This assay relates to Plasmodium berghei. In words: Screen against P. berghei liver stage (PbLuc), transformed with Luciferase, at 10uM. The format is functional, HepG2. Conditions: tested at 10 uM.
With `CCO[C@@H]1CO[C@@]2(CCCN(S(=O)(=O)c3cccnc3)C2)C1`, the INHIBITION is 30.7%.
To `COCCNC(=O)CNC(=O)c1nc(Cc2c(Cl)cccc2Cl)no1` belongs 9%; to `Cc1cccc(OCCN2CCCC(c3cc(C(N)=O)[nH]n3)C2)c1` (stereo not drawn), -46.4%.
To `CN1CCOC(CNCc2coc(-c3ccc(Cl)cc3)n2)C1` (stereo not drawn) belongs 33.7%.
To `CN(C)[C@@H]1CCN(C(=O)c2cccn2C)[C@H]1Cc1cnn(C)c1` belongs 57.9%.
As for `CC(C)CC(=O)N[C@H](C)c1c(-c2ccc(Cl)cc2)noc1C(=O)O`, the INHIBITION was 7.5%.
The value for `Cc1cc2ncc(CN(C)C)c(C3CCN(C)CC3)n2n1` was 16.771%; that for `c1cnnc(N2CCCC2CNc2ncnc3ccccc23)c1` (stereo not drawn) was 64.7%.
The value for `CC(CC(=O)O)CC(=O)Nc1sc2c(c1C(N)=O)CCc1ccccc1-2` (stereo not drawn) was 27.5%.
To `O=C1N(CC2CC2)CCC12CCN(Cc1ccoc1)CC2` belongs 11.2%; to `COCC(=O)N1CCO[C@H]2[C@H](OCc3cccnc3)CC[C@@H]21`, -15.7%.
As for `Cc1cnc(N2CCn3cc(CNC(=O)CC4CC4)nc3C2)nc1`, the INHIBITION is recorded as 25.6%.
The value for `CC(NC(=O)C1CCCC1)c1nc(-c2ccccc2)c[nH]1` (stereo not drawn) was 31.7%; that for `Cn1cc(-c2nc(C3CCN(S(C)(=O)=O)CC3)cc3c2ncn3C)cn1` was 15.7%; that for `COc1cccc(CC(=O)N2Cc3nccn3CC(CN(C)C)C2)c1` (stereo not drawn) was 40.8%.
To `O=c1[nH]nc(C2CC2)n1-c1cccc(Cl)c1` belongs -21.7%.
The value for `O=C(NCc1ccccc1CN1CCC(O)CC1)Nc1ccccn1` was 52%; that for `N#Cc1cccc(CN2Cc3nccn3CC(COCC3CC3)C2)c1` (stereo not drawn) was -102%; that for `CCc1ccc(NC(=O)N2C[C@@H]3C[C@H](C(=O)NC(C)C)[C@H](C2)O3)cc1` was -31.1%.
On to `CCNC(=O)COc1cc(CC)c2c(C)nn(-c3ccc(C)cc3)c2n1`, for which the INHIBITION worked out at 66.1%.
To `O=C(N[C@@H]1CN(Cc2ccc(F)c(F)c2)C[C@H]1O)c1cscn1` belongs 2.6%; to `O=C(O)c1cnc(N2CCCC2)nc1COc1ccccc1`, -14.8%; to `Cc1ncsc1CNCC(C)c1nc2ccccc2o1` (stereo not drawn), 50%.
For `COCCN1CCN(CC(O)c2cc(OC)ccc2OC)CC1` (stereo not drawn), the INHIBITION was -94.3%.
The value for `Cc1nc2n(n1)CC(NCc1cnn(-c3ccccc3)n1)CC2` (stereo not drawn) was -39.4%; that for `CN1CCOC(CNC(=O)CCCc2ccccc2)C1` (stereo not drawn) was -4.15%.
Regarding `COCCN(Cc1cnn(C)c1)C(=O)C1CCN(C2CCCCC2)CC1`, the INHIBITION is 36.7%.
To `CN(Cc1ccccc1)c1ncccc1CNC1CCC1` belongs 22.5%.
To `N#CCCCOc1cccnc1NC(=O)CCC1CCCC1` belongs -12.1%.
The value for `CN1C(=O)CC(c2cnn(C)c2)C12CCN(C(=O)c1ccnnc1)CC2` (stereo not drawn) was 57.9%; that for `CS(=O)(=O)c1ccc(NC(=O)CSc2ccc3c(c2)CCC3)cc1` was 31.2%.
As to `CCOc1ccc(C#N)cc1NC(=O)N1CCC(n2cncn2)CC1`, the INHIBITION is on record as -31.4%.
To `CCC[C@@H]1CN(Cc2cc3c(cc2OC)OCCO3)C[C@H]1C(=O)O` belongs 54.4%; to `CCOCC1CN(C(=O)c2cscn2)Cc2cnn(CC3CC3)c21` (stereo not drawn), 56.7%.
`CCCN1CC(NC(=O)Nc2nc(C)n(C(C)C)n2)CC1=O` (stereo not drawn): the INHIBITION was 44.6%.
The value for `CC1CN(C)CCN1C(=O)Nc1nc(-c2cccn2C)cs1` (stereo not drawn) was 47%.
To `Cc1nc(CCN2CCC(Oc3ccccc3F)CC2)cs1` belongs 42.5%.
To `Clc1ccccc1C1(c2ccnc(C3CCCC3)n2)CCNCC1` belongs 94.4%; to `CCOC1COC2(CCN(Cc3cccnc3OC)CC2)C1` (stereo not drawn), 18.6%.
On to `CCc1ccc(NC(=O)c2n[nH]c(-n3cnnc3)n2)cc1`, for which the INHIBITION worked out at 25.9%.
For the molecule `Cc1nccn1CCC1CCCCN1Cc1cnc(N(C)C)nc1` (stereo not drawn), the INHIBITION is given as 33.3%.
The value for `CN(CC1CC1)c1ccc2ccc(C(=O)NC3CCCCC3)cn12` was 0.112%; that for `CC(NC1(CNC(=O)OC(C)(C)C)CCOCC1)c1ccccc1` (stereo not drawn) was 36.6%; that for `Cc1nc2c(c(NCC(O)C(F)(F)F)n1)CCNCC2` (stereo not drawn) was 93.2%.
On to `CN1CC2(CCN(C(=O)Cc3ccccn3)CC2)OCC1=O`, for which the INHIBITION was -28.2%.
With `Cn1cnnc1S(=O)(=O)C1CCN(S(=O)(=O)c2ccccc2F)CC1`, the INHIBITION is 15.7%.
`COCC1COCCC12CCN(C(=O)COc1ccccc1C)CC2` (stereo not drawn): the INHIBITION was 0.542%.
The value for `O=C(Nc1nc2c(s1)CN(S(=O)(=O)C1CC1)CC2)Nc1ccccc1F` was 64.5%; that for `Cc1cc(N2CCN(C(=O)c3cc(Cl)c[nH]3)CC2)nc(N)n1` was 50.1%; that for `COc1ccccc1CNc1ncnc2c1NC(=O)CN2` was -79.3%.
To `CNc1cncc(C2CCCN2Cc2ccccn2)n1` (stereo not drawn) belongs 35.8%.
As to `c1cnc(N2CCO[C@H]3CN(Cc4cc[nH]n4)C[C@H]32)cn1`, the INHIBITION is -15.3%.
The value for `COCCN1C[C@@H]2CC[C@H]1CN(Cc1nc3ccccc3n1C)C2` was -35%; that for `COc1ccc(OCc2sc(C3(O)CCCNCC3)nc2C)cc1` (stereo not drawn) was 31.3%.
As to `CN(CCCNC(=O)C1CCCN(C(N)=O)C1)S(C)(=O)=O` (stereo not drawn), the INHIBITION is 19.8%.
With `COc1ccc(N(c2ccccc2)c2ccc(C(=O)O)s2)cc1`, the INHIBITION worked out at 66.4%.
The value for `O=C(c1ccco1)N1CCCC2(CN(Cc3ccc(F)cc3)CCO2)C1` (stereo not drawn) was -1.83%.
To `CO[C@H]1CN(Cc2cccc(C#N)c2)[C@@H]2COC[C@H]12` belongs 34.1%.
The value for `Cc1ccc(C(=O)NC(C)Cn2cccn2)c(=O)[nH]1` (stereo not drawn) was 42.6%; that for `COCCN1CCN(C(=O)N2CCCC2)Cc2ccc(C)nc21` was 62.5%; that for `CC(C(=O)N1CCCCC1)n1nc(-c2cccs2)cc(N)c1=O` (stereo not drawn) was 23%.
On to `O=C1CC(N(C(=O)CCc2c[nH]c3ccccc23)C2CC2)C(=O)N1` (stereo not drawn), for which the INHIBITION was 41.8%.
The value for `COCCNC(=O)c1cc2c(c3ccccc3n2C)n1C(=O)N(C)C` was 36.9%; that for `COc1ccc(-c2noc(CN3CCN(c4cnccn4)CC3)n2)cc1` was 47%.
The value for `Cc1ccccc1N1CCN(C(=O)c2cnn(C(C)C)c2)C(C)C1` (stereo not drawn) was 12.1%; that for `CN(C)CCNC(=O)c1sc2ccccc2c1C1CCC(CN)CC1` (stereo not drawn) was -77.3%; that for `O=C(CC1[C@H]2CN(Cc3ccsc3)C[C@@H]12)N1CCCC1` (stereo partly drawn) was 7.5%.
The value for `CCc1n[nH]c(C2CN(C(=O)c3cc4c(s3)CCC4)CCO2)n1` (stereo not drawn) was -7.31%.
As for `O=C(NCc1nn(-c2ccccc2)c2c1CCC2)C1CC1`, the INHIBITION came to 59.55%.
To `Cc1nn(-c2ncnc3[nH]cnc23)c2c1C(C(C)C)CC(=O)N2` (stereo not drawn) belongs -21.2%.
For `CC(C)C(=O)Nc1ncn(Cc2cccc(Br)c2)n1`, the INHIBITION is 53.3%.
The value for `CCc1nc(CN(C)C2CCN(Cc3ccc(Cl)s3)C2)no1` (stereo not drawn) was 36.4%.
To `COc1cccc(CCNS(=O)(=O)c2ccc(NC(C)=O)cc2)c1` belongs 22.9%; to `CCN(C)[C@H]1CN(C(=O)c2cccc(N3CCS(=O)(=O)CC3)c2)C[C@@H]1O`, 8.74%.
To `Cc1ccc(S(=O)(=O)N2CCC(c3n[nH]cc3C(=O)N(C)C)CC2)cc1` belongs 12.8%.
`Cc1c(CCC(=O)Nc2ccc(Cl)cn2)cnn1C`: the INHIBITION is recorded as -23.4%.
The value for `COc1cccc(C2=CCN(CCN3CCOC3=O)CC2)c1` was 9.37%.
The value for `Cc1ccc(C(C)(O)CNC(=O)NCCc2ccc3c(c2)CCO3)o1` (stereo not drawn) was 23.2%.
To `Cc1nc(Nc2ncccn2)cc(C2CCCN2Cc2ncc[nH]2)n1` (stereo not drawn) belongs 18.9%.
Consider `CCOc1cc(=O)n2c(c1C(=O)OCc1ccc(OC)cc1)CCCC2`, for which the INHIBITION came out at 27.6%.
The value for `c1ccc(-c2cc(CN3C[C@H]4CC[C@H]3C4)on2)cc1` was -0.27%; that for `N#Cc1c(Cl)nsc1NCc1cccnc1OCC(F)(F)F` was 88.5%; that for `Cc1ccc(C(=O)N2CCCC2c2nnc3n2CCCCC3)o1` (stereo not drawn) was 8.47%.
The value for `CCN1CC[C@@]2(C(=O)N3CCCC3)CCN(S(C)(=O)=O)CC[C@@H]12` was -45.5%.
The value for `CC(C)NC(=O)[C@@H]1C[C@@H]2CCN(Cc3ccoc3)C[C@H]2O1` was 53.9%; that for `CCc1ccc(C(=O)N2CC[C@](C)(O)C(C)(C)C2)[nH]1` was -10.6%.
As to `O=C(Nc1ccccc1OCCc1ccccn1)N1CC[C@@H](O)C1`, the INHIBITION was -48.1%.
Consider `Nc1cc(-c2cc(C(=O)O)ccc2Cl)c2cc[nH]c2n1`, for which the INHIBITION turned out to be 15.2%.
In the case of `O=C(c1scc2c1OCCO2)N1CCOC(CCc2ccccc2)C1` (stereo not drawn), the INHIBITION is 75%.
For the molecule `CN(Cc1nc(Cc2cccc(C(F)(F)F)c2)no1)CC1CCCCO1` (stereo not drawn), the INHIBITION is recorded as 42.1%.
The value for `CC(CNc1nccc(C(C)C)n1)Oc1cccnc1` (stereo not drawn) was 24.3%; that for `CN(Cc1ccco1)C(=O)CN1CCCCC1Cn1cncn1` (stereo not drawn) was 7.67%; that for `CC1CCC(NC(=O)CNC2(c3cccc(Br)c3)CCOCC2)CC1` (stereo not drawn) was -7.46%.
The value for `Cc1cc(F)cc(S(=O)(=O)Nc2noc(C)n2)c1` was 31.5%; that for `CC(C)[C@@H]1CN(C(=O)NCc2ccco2)C[C@H]1N(C)C` was 31.4%.
To `COCc1ccccc1NC(=O)[C@@H]1CCCN1C(=O)c1ccco1` belongs 39.2%; to `Cn1ncc2c(=O)[nH]c(CN3CCCc4cc(F)ccc43)nc21`, 31.7%; to `Cc1cccc(NC(=O)[C@@H]2CCCN2Cc2nnc(C(C)C)n2C)n1`, 24.3%.
Consider `O=C(NC1CC1)c1ccc2ccc(N3CCN(CC4CC4)CC3)n2c1`, for which the INHIBITION was 34.9%.
With `Cc1nc(C)n(CC2CN(c3ncccc3C#N)CCO2)n1` (stereo not drawn), the INHIBITION was -14.7%.
To `CN(Cc1cccnc1)c1nc(-c2ccccn2)nc2c1CCNCC2` belongs -10.8%; to `Cc1n[nH]cc1C(=O)N1CCCC(c2cccc(-n3ccnc3)n2)C1` (stereo not drawn), -13.7%.
The value for `CN(C)C(=O)N1C[C@@H]2COC[C@]2(c2nnc(C3CC3)o2)C1` was 54.7%; that for `CN1CCN(C)C(CNC(=O)N(C)Cc2ccccc2Cl)C1` (stereo not drawn) was 17.1%; that for `CN(C1CCCC1)C(C)(C)C(=O)NCCNC(N)=O` was 32.2%.
`CN(C)C(=O)[C@H]1C[C@@H]2CCN(C3CCOCC3)C[C@@H]2O1`: the INHIBITION is listed as -0.371%.
In the case of `CNC(=O)C1CCCN(C(=O)c2ccccc2-n2cc(CN)cn2)C1` (stereo not drawn), the INHIBITION is on record as 1.62%.
The value for `CC(C)(C)n1ncc2c1CCCC2NCc1cccc2c1OCO2` (stereo not drawn) was 20.2%.
